Several values for one entry are separate records, joined by “and”; a condition that tells them apart may be missing. Equal entries are not always repeated. This is part of a sample that, as a whole, favours compounds with a hit. Of some 83,000 tested, about 20% had one in any assay.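 For each line, cells grew in 96-well plates with the test compound present at a single concentration for 48 hours.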 A number with no mark means an inactive call. Activity calls are given as the source filed them.

One assay relates to UACC-62 melanoma. In words: NCI-60 one-dose screen, 48 h (100 = growth as untreated, 0 = no growth, -100 = all killed). To be noted: 10 µM. The protocol:
Growth inhibition of the UACC-62 human tumor cell line is measured as a screen for anti-cancer activity. Cells are grown in 96 well plates and exposed to the test compound for 48 hours. Compounds are tested at a single concentration, which is 10^-5 M for most compounds. The reported endpoint is percent growth (GI% or GIPRCNT), where numbers from 0 - 100% represent growth inhibition, and numbers from -100% - 0 represent cell death. For example, a value of 40 represents 60% growth inhibition. A value of 0 means no net growth occurred over the course of the experiment. A value of -40 indicates 40% of cells at the beginning of the experiment died by the end of the experiment. A value of -100 means all cells are dead at the end of the experiment.
NCI-60 Human Tumor Cell Lines Screen was performed using the standard one-dose NCI protocol, which is described in more detail at https://dtp.cancer.gov/discovery_development/nci-60/default.htm.
Compounds with GIPRCNT values below 10 were considered active. Activity score was based on GIPRCNT using the following formula: […]
Score is 0 for GIPRCNT values of 100 or above, 50 for GIPRCNT values of 0, and 100 for GIPRCNT values of -100.
With `C=CC(C)(C)n1cc(C2=C(O)C(=O)C(c3cn(C(C)(C)C=C)c4ccccc34)=C(O)C2=O)c2ccccc21`, the growth is 100%.

The same assay, now with this note: 10 µM unless noted.
On to `COc1ccc2c(Cl)cc(NC(=O)Nc3c(C)cccc3C)nc2c1`, for which the growth was 87.7%.
Still for that read-out and setting: to `Cc1ccc2[nH]c3ccccc3c2c1` belongs 98.4%; to `CC(=O)OC/C(C)=C\CC(C)COC(C)=O` (stereo not given), 101%.
The same measure, in the same setting: to `O=Cc1c(O)c2ccccc2[nH]c1=O` belongs 87.9%; to `C=C1SC(=Nc2c(C)cccc2C)N(c2nc(Cl)nc(Cl)n2)C12CCCCC2`, 105%.
Still for that read-out and setting: next, `Cc1nc(O)cc(=O)[nH]1`: 113%; `CCCCCCCCCCCCCCCCOc1ccccc1NC(=O)CC(C)=O`: 78.7%.
As to `Nc1ncnc(Nc2ccc(C(F)(F)F)cc2)n1`, the growth was 89.1%.
Regarding `Cc1[nH]nc(C(N)=O)c1[N+](=O)[O-]`, the growth was 90.3%.
The same measure, in the same setting: to `C/C(O)=C(/C=N/C(=S)Nc1ccccc1)C(=O)Nc1ccccc1C` belongs 79.4%.
The same measure, in the same setting: next, `C#CC(O)c1ccccc1` (stereo not given): 103%.
On the same count and under the same terms, next, `COc1cc(C(=O)N2CCN(c3ccccc3)CC2)c2ccccc2n1`: 32.6%; `Cc1ccc(C)c(CCO)c1`: 103%; `N#C/C(=C\c1ccc2c(c1)OCO2)c1ccccc1`: 69.7%.
As for `C=CC(=O)OC1CCC(C(C)(C)CC)CC1` (stereo not given), the growth was 109%.
Still for that read-out and setting: next, `Nc1nc(N)nc(N2CCCCC2)n1`: 104%; `COc1ccc(Br)c2c1C(=O)CC2`: 90.4%; `C/C(=N\N=C(/C)c1cccc([N+](=O)[O-])c1)c1cccc([N+](=O)[O-])c1`: 93.2%.
Turning to `CCCCCCCCCCCCSC1=C(Cl)C(=O)C(OC)=C(OC)C1=O`, the growth was 45.4%.
The same measure, in the same setting: next, `COC1C(=O)CCC2(CO2)C1(O)C1(C)OC1CCC(C)C` (stereo not given): 70.4%.
Still for that read-out and setting: next, `CC(C)N(C(=O)c1ccccc1)C(C)C`: 108%.
Consider `CC(=O)CSc1ncnc2nc[nH]c12`, for which the growth is 74.6%.
Still for that read-out and setting: to `Nc1cc2c(cc1Cl)C(=O)c1ccccc1C2=O` belongs 73.2%; to `CCCCNc1ccc(-c2ccc(NCCCC)cc2)cc1`, 42.8%.
Still for that read-out and setting: next, `CC(C)C(C)(C)C(=O)C(C)(C)C(C)(C)C`: 102%; `CCOC(=O)CNC`: 94.8%.
As for `Nc1cc(N)ncn1`, the growth is 99.6%.
The same measure, in the same setting: next, `CC(=O)c1ccc(C)cc1`: 105%; `CN(C)c1ccc(O)c2c1CC1CC3C(N(C)C)C(=O)C(C(N)=O)=C(O)C3(O)C(=O)C1=C2O` (stereo not given): 29%; `OCc1cccnc1`: 103%.
The same measure, in the same setting: next, `CCOc1ccncc1[N+](=O)[O-]`: 100%; `O=C(Nc1c(Cl)cc(Cl)cc1Cl)ON=C1CCCCC1`: 98.7%; `O=S(=O)(O)c1ccc(O)c(C2CCCCC2)c1`: 109%.
On the same count and under the same terms, to `CC1(c2ccccc2)CO1` (stereo not given) belongs 104%; to `CCOc1ccc(NC(=S)N2CCC(CCCC3CCN(C(=S)Nc4ccc(OCC)cc4)CC3)CC2)cc1`, 83.7%.
As for `CCOC(C=O)OCC`, the growth is 104%.
On the same count and under the same terms, next, `COc1cc(C(=O)O)c(O)c(C(C)(C)C)c1`: 104%; `CCCCCC/C=C\CCCCCCCCCc1cc(O)cc(OC)c1O`: 6.32% (active).

The assay is the same for the next values; noted with them: 100 µM.
For the compound `C=CC(C)(C)n1cc(C2=C(O)C(=O)C(c3cn(C(C)(C)C=C)c4ccccc34)=C(O)C2=O)c2ccccc21`, the growth was -85.8% (active) and -96.5% (active).

The values above are taken from PubChem BioAssay (NCI).
